Bioassay records deposited in PubChem BioAssay by National Center for Advancing Translational Sciences (NCATS).
Hits are enriched below; roughly 9.2% of the tested compounds scored in any of these assays.
SMN2 splice up = qHTS Assay for Enhancers of SMN2 Splice Variant Expression; actives 2.8% (n = 210,000); Potency, µM (series often up to 46.1 µM), without a hit: at the top dose activity change, positive = activation, usual class: activators; HEK293 SMN2-luciferase splicing reporter, luminescence, 30-36 h; also: % of control where 0% means no effect; nearly all actives have a fitted effect of over 55% in size
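HEK293 cells carry an SMN2 […]–luciferase reporter in which exon 7 inclusion puts luciferase in frame. Cells were plated 10-12 h before compound addition, then incubated 30-36 h at 37C. ONE-Glo luminescence was read; sodium butyrate at 4.5 mM final served as control.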
FLuc counter = qHTS profiling assay for firefly luciferase inhibitor/activator using purifed enzyme and Km concentrations of substrates (counterscreen for miR-21 project). Luciferin 4-monooxygenase (Photinus pyralis), P08659. purified FLuc, Km substrates, luminescence inhibition. Potency, µM (series often up to 57.5 µM), without a hit: at the top dose activity change, negative = inhibition, actives largely listed as inhibitors. actives 6.9% (n = 360,000);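 also: plate controls were vehicle for no effect and reference inhibitor for full effect; nearly all actives have a fitted effect of over 55% in size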
Target sequence (P08659 whole entry, looked up): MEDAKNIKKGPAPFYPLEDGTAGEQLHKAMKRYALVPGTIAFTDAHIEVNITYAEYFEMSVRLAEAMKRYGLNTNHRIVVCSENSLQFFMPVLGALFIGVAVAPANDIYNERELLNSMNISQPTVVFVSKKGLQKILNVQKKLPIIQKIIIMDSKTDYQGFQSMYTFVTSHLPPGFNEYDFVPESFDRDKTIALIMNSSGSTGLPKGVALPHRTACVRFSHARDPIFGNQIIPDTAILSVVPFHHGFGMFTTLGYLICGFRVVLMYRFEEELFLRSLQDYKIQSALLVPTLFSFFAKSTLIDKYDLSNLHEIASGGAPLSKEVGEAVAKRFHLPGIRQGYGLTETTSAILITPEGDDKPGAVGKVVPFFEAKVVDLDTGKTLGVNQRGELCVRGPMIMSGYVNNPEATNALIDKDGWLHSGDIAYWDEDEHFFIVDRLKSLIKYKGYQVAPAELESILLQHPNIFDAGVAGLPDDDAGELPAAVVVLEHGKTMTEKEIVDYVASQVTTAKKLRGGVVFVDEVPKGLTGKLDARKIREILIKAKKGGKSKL
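Biochemical qHTS of compounds, final roughly 60 µM downward over six points, against 10 nM purified firefly luciferase using Km concentrations of substrates (10 uM D-luciferin, 10 uM ATP) in Tris acetate pH 7.5 buffer; luminescence output.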
ELG1 DNA repair = qHTS screen for small molecules that inhibit ELG1-dependent DNA repair in human embryonic kidney (HEK293T) cells expressing luciferase-tagged ELG1. HEK293T ELG1-luciferase reporter, luminescence, 16 h; DNA damage induced by 5-fluorouridine. Potency, µM (series often up to 46.1 µM), without a hit: at the highest dose activity change, negative = inhibition, hits mostly inhibitors. actives 2.3% (n = 330,000); also: % is scaled to controls: 0 for no effect and ±100 for the full control effect; nearly all actives have a fitted effect of over 55% in size
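Cells (2,000 per well) received 5-fluorouridine plus test compound or DMSO and were incubated 16 hr at 37 °C, 5% CO2. Luciferase activity was read by luminescence 30 min after ONE-Glo addition; signal suppression marked inhibition of damage-induced ELG1 function.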
Rab9 promoter act = qHTS Assay for Rab9 Promoter Activators | AID 485297, 2010 | Potency, µM (top dose mostly 9.22 µM), for the others: at the top dose activation, negative = inhibition, most hits filed as activators | actives 2.8% (n = 320,000) | Huh7 Rab9 promoter-luciferase reporter, luminescence, 24 h; also: % of control where 0% means no effect; nearly all actives have a fitted effect of over 60% in size
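Huh7 cells stably carrying a Rab9 promoter-luciferase reporter, 1500 cells per well in OP-MEM I with 10% FBS, treated with compound 24 hours at 37C. Luciferase activity read by luminescence after 10 minutes with Amplite reagent.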
NPC1 prom act = qHTS Assay for NPC1 Promoter Activators. Huh7 NPC1 promoter luciferase reporter, 24 h. Potency, µM (highest dose often 9.22 µM), for the others: at the highest dose activation, hits mostly activators. actives 2.4% (n = 320,000). AID 485313, 2010; also: % of control where 0% means no effect; nearly all actives have a fitted effect of over 60% in size
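Huh7 cells stably carrying NPC1 promoter–luciferase, plated in Opti-MEM with 10% FBS for 2 h, were exposed to compound in DMSO for 24 h at 37 °C; luciferase reagent was added for 10 min and luminescence read.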
ELG1 genotoxic = qHTS screen for small molecules that induce genotoxicity in human embryonic kidney (HEK293T) cells expressing luciferase-tagged ELG1; actives 1.3% (n = 330,000); HEK293T ELG1-luciferase reporter, luminescence, 16 h; Potency, µM (titrated, usually from 46 µM), for the others: at the top dose activity change, positive = activation, hits mostly activators; also: % of control where 0% means no effect; nearly all actives have a fitted effect of over 60% in size
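After overnight (16 hr) compound treatment at 37 °C, ELG1-luciferase HEK293T cells were lysed with ONE-Glo; luminescence quantified 30 min later at room temperature.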
Numbers without * were called inactive; ? = inconclusive; . = not tested or not shown; [ ] = dose if it differs, or a comment. Calls follow the shape of the dose curve; as a rule, active = well fitted curve in the direction sought with a large enough effect; inconclusive = small, poorly fitted or top-dose-only effect, or another doubt; inactive = no such curve, though single readings can be large; an effect the other way counts as inactive or inconclusive. Potency is read from the fitted curve at half-maximal effect.

SMILES	SMN2 splice up	FLuc counter	ELG1 DNA repair	Rab9 promoter act	NPC1 prom act	ELG1 genotoxic
N#C/C(=C\c1c(Cl)cccc1Cl)c1nc2ccccc2[nH]1	.	?	0%	-2%	4%	-4%
CCc1ccc2nc(N3C(=O)C(O)=C(C(=O)c4ccco4)C3c3cccs3)sc2c1 (centres undefined)	?	?	?	1%	-5%	5%
CCOC(=O)c1c(C)[nH]c(C)c1S(=O)(=O)N1CCCCC1	.	3%	16%	1%	-4%	3%
CSc1ccccc1C(=O)Nc1nc2ccccc2c(=O)[nH]1	.	19µM*	?	2.8µM*	24%	6%
CC1(C)CC(=O)/C(=N/Nc2ccc(Cl)cc2)CO1	.	6.7µM*	?	1.8µM*	1.8µM*	?
Cc1ccnc(NC(=O)CCCc2ccccc2)c1	?	24µM*	?	?	?	18%
CC(C)(Oc1ccc(Cl)cc1)C(=O)NNC(=O)c1ccc(Br)o1	.	0%	-12%	-6%	3%	3%
CC[N+](CC)(CCNC(=O)C(=O)NCC[N+](CC)(CC)Cc1ccccc1Cl)Cc1ccccc1Cl	-8%	.	.	.	.	.
COc1ccc(-c2nn(-c3ccccc3)cc2C(=O)NC(=S)N2CCOCC2)cc1OC	.	?	21µM*	27%	0%	1%
CCCOc1cccc(/C=N/NC(=O)c2csc(C)c2C)c1	-25%	4.8µM*	3%	10%	22%	6%
CCOC(=O)c1c(S(=O)(=O)N2CCCC(C(=O)Nc3ccc(C)cc3C)C2)c(C)n(CC)c1C (centres undefined)	.	3%	.	.	.	.
CCCc1cc(C(=O)NCc2ccccc2)no1	?	?	?	19%	15%	23µM*
COc1cc(-c2noc(CCCC(=O)NCc3ccccc3)n2)cc(OC)c1OC	-2%	1%	18µM*	-4%	-3%	1%
CCc1ccccc1Nc1cc(C(=O)NCc2ccc(C)cc2)c2ccccc2n1	-7%	-3%	.	.	.	.
Clc1nc(-c2n[nH]nc2Cl)n[nH]1	16%	0%	18%	-7%	-1%	-3%
Cc1cc(Nc2ccc(C)c(Cl)c2)nc(N2CCOCC2)n1	.	-12%	21µM*	10%	22%	1%
O=C1c2oc3ccccc3c(=O)c2C(c2ccccc2F)N1Cc1ccc2c(c1)OCO2 (centres undefined)	-2%	1%	.	.	.	.
CC(C)n1cc(NC(=O)c2cc(-c3ccccc3)on2)cn1	6%	15µM*	?	-9%	-16%	18µM*
Cc1ccc(-c2nn(-c3ccccc3)cc2CN(C)C(=O)CCC(=O)O)cc1C	5%	19µM*	21%	-3%	-2%	12%
Cc1sc(NC(=O)Cc2ccc3c(c2)OCO3)nc1-c1ccc2c(c1)CCN2C(=O)c1cccc(F)c1	-54%	7%	?	-16%	-16%	-4%
CS(=O)(=O)c1cnc2c(-c3ccc(F)cc3)cnn2c1N	?	2.4µM*	?	1.1µM*	0.79µM*	?
CCN(CC)c1ccc2cc(C=O)c(=O)oc2c1	-3%	-18%	.	.	.	.
Nc1c2c(nc3ccc(Br)cc13)N(Cc1ccccc1)CC2	-16%	17µM*	-6%	0%	0%	-2%
Oc1ccc(NCc2ccc(OCc3ccccc3)cc2)cc1	21%	27µM*	?	-5%	-13%	?
COc1cccc(C(=O)Nc2nc3ccccc3s2)c1	.	2.1µM*	?	2µM*	3.5µM*	4.1µM*
SMILES	SMN2 splice up	FLuc counter	ELG1 DNA repair	Rab9 promoter act	NPC1 prom act	ELG1 genotoxic
CC(=O)C1CCC2C3CCC4=CC(=O)CC[C@]4(C)[C@@]3(F)C(O)C[C@]12C (some centres undefined)	.	6%	-28%	0%[1.84 µM]	-2%	-8%
COc1cc(C2=N/C(=C\c3ccccc3)C(=O)O2)cc(OC)c1OC	-2%	.	.	.	.	.
C/C(=N\N1CCN(C2c3ccccc3-c3ccccc32)CC1)c1cccnc1	-7%	3%	-20%	-3%	1%	-3%
O=C(O)c1cccc(NC(=O)c2ccccc2NC(=O)c2cccc([N+](=O)[O-])c2)c1	.	?	0%	2%	0%	-1%
CC(=O)c1cccc(OCc2cc(C(=O)N3C[C@@H](C)O[C@@H](C)C3)no2)c1	.	15µM*	?	?	?	?
CC1CN(C(=O)c2cc(S(=O)(=O)N(C)c3ccc(F)cc3)ccc2Cl)CC(C)O1 (centres undefined)	.	5%	?	2%	-1%	-2%
Fc1ccc(/C=N/NC2=Nc3cccc4cccc2c34)cc1	11µM*	1.7µM*	?	1.6µM*	1.6µM*	12µM*
COc1cc(SC)ccc1C(=O)Nc1ccc2c(c1)OCCO2	5.6µM*	0.54µM*	?	0.89µM*	?	?
O=C(O)c1cccc(NC2=Nc3cccc4cccc2c34)c1	.	0.48µM*	?	?	0.45µM*	7.3µM*
O=[N+]([O-])c1ccc(CNc2ccc(Cl)cc2)s1	.	-3%	?	2%	2%	-3%
COc1cc(-c2ncc3ccccn23)cc(OC)c1OC	25%	-1%	-13%	-3%	1%	10%
O=C(Cc1ccccc1)Nc1ccc2oc(-c3ccncc3)nc2c1	13%	-8%	16%	18%	8%	2%
COc1ccccc1C(=O)Nc1ccc(C(=O)O)cc1	9%	-13%	15%	-1%	0%	3%
Cn1cc(Cl)c(C(=O)OCC(=O)Nc2nc(-c3ccc(Br)cc3)cs2)n1	16µM*	?	?	17%	14%	-1%
COc1ncccc1-c1nnn(-c2ccccc2)n1	.	3.4µM*	?	0.71µM*	1.8µM*	8.2µM*
CC(=O)Nc1ccc(/C=N/Nc2nncc3ccccc23)cc1	.	12µM*	?	1.1µM*	2.8µM*	15%
COc1ccc(-n2cc(CN(C)CCO)c(-c3cccc(F)c3)n2)cc1	.	2.1µM*	?	0.63µM*	0.45µM*	?
Cn1cc(C(=O)NCc2ccccc2)c(=O)c2cc(S(=O)(=O)N3CCCCCC3)ccc21	.	-8%	.	.	.	.
